{
  "source": "paper PMC12529666",
  "about": "“Dysregulation of AGO2-miRNA dynamics underlies the AGO2-associated Lessel–Kreienkamp syndrome”",
  "test_in_all_cases": "RNA Bind-n-Seq (nitrocellulose filter binding and sequencing); miR-122 guide loaded in AGO2; 60 min incubation; 30 mM Tris pH 8.0, 100 mM potassium acetate, 2 mM magnesium acetate, 0.5 mM TCEP, 0.005% NP-40, 0.01 mg/ml yeast tRNA; 3 nM AGO2-miR-122, 100 nM RNA library; 60; high values mean tight binding",
  "details_in_all_cases": "protein: recombinant; tags: His6 (N-terminal, pFastBac HTA)",
  "key": {"AGO2 L192P": {"target": "AGO2 L192P (Homo sapiens, UniProt Q9UKV8 1-859, L192P;S387D;S824A;S828D;S831D;S834A)", "sequence (Q9UKV8 whole entry L192P/S387D/S824A/S828D/S831D/S834A)": "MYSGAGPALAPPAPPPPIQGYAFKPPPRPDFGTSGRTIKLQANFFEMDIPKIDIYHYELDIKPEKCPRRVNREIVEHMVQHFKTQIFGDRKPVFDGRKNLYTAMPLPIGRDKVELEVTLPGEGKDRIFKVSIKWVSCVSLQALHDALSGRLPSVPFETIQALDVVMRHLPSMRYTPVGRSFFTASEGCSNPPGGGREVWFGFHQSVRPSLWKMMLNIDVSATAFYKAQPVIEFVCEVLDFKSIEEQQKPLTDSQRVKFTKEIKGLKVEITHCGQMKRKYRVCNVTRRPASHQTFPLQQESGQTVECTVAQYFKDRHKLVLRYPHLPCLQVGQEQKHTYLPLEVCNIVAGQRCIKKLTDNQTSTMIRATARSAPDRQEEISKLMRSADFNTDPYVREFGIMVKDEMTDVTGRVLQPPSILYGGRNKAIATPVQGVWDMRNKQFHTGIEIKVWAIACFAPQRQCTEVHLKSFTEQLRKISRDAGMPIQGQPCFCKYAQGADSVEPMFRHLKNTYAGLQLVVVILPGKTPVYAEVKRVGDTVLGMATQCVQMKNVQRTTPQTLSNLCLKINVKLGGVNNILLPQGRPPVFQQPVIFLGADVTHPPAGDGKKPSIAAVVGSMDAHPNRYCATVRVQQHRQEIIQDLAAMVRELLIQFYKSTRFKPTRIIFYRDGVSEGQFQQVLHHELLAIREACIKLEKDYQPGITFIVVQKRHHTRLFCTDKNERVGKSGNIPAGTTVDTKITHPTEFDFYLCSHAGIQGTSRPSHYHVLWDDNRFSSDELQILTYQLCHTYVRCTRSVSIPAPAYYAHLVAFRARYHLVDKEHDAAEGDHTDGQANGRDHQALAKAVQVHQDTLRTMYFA", "how_it_was_run": "(§1)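 Fold enrichment is each target's read fraction divided by its read fraction in the input library. Sf9 insect cells expressed His-tagged AGO2 from baculovirus; the protein was loaded with a synthetic guide RNA and purified by Ni-NTA and a biotinylated capture oligo. The bound RNA was extracted, reverse-transcribed, barcode-amplified and sequenced on Illumina.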"}, "AGO2 A367P": {"target": "AGO2 A367P (Homo sapiens, UniProt Q9UKV8 1-859, A367P;S387D;S824A;S828D;S831D;S834A)", "sequence (Q9UKV8 whole entry A367P/S387D/S824A/S828D/S831D/S834A)": "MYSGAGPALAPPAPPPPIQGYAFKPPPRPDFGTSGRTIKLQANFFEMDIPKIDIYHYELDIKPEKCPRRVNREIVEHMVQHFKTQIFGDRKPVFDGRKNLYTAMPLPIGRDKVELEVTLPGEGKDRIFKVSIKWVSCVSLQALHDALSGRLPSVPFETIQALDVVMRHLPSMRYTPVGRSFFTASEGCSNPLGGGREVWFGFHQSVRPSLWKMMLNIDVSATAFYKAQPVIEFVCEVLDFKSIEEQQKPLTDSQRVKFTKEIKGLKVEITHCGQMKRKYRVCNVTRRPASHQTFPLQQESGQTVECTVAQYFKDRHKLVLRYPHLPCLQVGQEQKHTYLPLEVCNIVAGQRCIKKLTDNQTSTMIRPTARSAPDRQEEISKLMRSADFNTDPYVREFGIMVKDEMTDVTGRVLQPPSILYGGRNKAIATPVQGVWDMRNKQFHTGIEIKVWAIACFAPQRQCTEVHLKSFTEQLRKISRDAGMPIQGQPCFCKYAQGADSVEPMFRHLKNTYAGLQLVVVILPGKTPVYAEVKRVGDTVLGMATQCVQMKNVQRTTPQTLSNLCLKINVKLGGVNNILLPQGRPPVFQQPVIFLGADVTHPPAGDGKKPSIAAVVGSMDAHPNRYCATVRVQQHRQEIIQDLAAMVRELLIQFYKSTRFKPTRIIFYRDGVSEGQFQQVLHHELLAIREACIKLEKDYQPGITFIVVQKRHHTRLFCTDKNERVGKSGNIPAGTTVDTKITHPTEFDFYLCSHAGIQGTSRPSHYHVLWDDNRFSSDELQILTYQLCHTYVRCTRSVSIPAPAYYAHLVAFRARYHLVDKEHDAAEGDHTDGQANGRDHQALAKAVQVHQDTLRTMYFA", "how_it_was_run": "as §1"}, "AGO2 T357M": {"target": "AGO2 T357M (Homo sapiens, UniProt Q9UKV8 1-859, T357M;S387D;S824A;S828D;S831D;S834A)", "sequence (Q9UKV8 whole entry T357M/S387D/S824A/S828D/S831D/S834A)": "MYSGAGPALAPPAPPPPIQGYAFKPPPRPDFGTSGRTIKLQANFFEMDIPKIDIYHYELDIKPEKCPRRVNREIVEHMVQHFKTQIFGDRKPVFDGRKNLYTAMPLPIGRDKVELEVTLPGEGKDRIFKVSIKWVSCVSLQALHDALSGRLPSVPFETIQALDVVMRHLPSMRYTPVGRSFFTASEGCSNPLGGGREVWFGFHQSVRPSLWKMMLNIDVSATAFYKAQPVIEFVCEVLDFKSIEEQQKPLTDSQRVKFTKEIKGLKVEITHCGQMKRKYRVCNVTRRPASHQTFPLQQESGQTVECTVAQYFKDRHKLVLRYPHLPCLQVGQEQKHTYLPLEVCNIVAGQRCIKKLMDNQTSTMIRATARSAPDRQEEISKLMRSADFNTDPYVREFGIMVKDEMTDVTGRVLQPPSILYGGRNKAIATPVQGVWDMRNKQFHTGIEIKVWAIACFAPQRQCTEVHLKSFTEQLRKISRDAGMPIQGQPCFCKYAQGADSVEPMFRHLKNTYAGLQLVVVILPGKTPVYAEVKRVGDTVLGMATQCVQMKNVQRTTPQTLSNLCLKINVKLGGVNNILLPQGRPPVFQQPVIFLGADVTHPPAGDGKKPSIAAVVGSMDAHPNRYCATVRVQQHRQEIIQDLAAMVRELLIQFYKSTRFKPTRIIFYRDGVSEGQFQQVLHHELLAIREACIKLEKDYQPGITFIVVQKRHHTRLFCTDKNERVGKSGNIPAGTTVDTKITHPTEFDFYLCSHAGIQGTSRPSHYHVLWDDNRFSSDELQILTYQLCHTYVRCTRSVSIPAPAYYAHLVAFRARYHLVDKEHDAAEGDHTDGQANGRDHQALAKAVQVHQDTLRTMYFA", "how_it_was_run": "as §1"}, "AGO2 F182del": {"target": "AGO2 F182del (Homo sapiens, UniProt Q9UKV8 1-859, S387D;S824A;S828D;S831D;S834A;del182-182)", "sequence (Q9UKV8 other isoform, or with tags, fused parts or gaps S387D;S824A;S828D;S831D;S834A;del182-182)": "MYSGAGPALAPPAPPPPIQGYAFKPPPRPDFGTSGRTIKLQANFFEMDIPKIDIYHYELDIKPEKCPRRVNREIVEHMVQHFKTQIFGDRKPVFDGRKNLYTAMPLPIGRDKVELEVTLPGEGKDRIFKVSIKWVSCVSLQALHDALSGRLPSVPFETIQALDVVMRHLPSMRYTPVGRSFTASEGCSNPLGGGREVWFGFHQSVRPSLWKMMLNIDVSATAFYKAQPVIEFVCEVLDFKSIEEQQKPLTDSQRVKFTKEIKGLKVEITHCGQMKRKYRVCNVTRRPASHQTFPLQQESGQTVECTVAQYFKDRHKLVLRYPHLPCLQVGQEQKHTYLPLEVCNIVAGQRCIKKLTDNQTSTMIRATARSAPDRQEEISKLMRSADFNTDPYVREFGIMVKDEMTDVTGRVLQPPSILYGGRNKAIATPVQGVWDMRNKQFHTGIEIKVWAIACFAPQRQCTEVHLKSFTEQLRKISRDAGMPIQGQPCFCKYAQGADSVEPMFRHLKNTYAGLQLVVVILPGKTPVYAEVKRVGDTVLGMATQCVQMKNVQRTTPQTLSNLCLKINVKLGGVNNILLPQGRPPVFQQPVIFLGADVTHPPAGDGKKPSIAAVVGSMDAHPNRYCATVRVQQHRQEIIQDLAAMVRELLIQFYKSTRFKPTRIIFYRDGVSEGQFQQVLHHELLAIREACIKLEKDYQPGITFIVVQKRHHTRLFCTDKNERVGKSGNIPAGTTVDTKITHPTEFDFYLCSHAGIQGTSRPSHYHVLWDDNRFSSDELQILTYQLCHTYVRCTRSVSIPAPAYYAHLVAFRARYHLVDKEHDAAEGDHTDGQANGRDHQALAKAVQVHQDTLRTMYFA", "how_it_was_run": "as §1"}},
  "data": [
    {"binder": "GTGCCCTA (ssRNA, constant regions annealed to DNA blockers; guide miR-122 5' phosphate) RNA 1: GAGUUCUACAGUCCGACGAUCCCAACGUGCCCUACACCUGGAAUUCUCGGGUGCCAA RNA 2: UGGAGUGUGACAAUGGUGUUUG DNA 1: GATCGTCGGACTGTAGAACTC DNA 2: TTGGCACCCGAGAATTCCA", "values": [
      {"measurement": "binding signal", "setting": "AGO2 L192P", "value": "0.458 fold enrichment over input"},
      {"measurement": "binding signal", "setting": "AGO2 A367P", "value": "0.188 fold enrichment over input"},
      {"measurement": "binding signal", "setting": "AGO2 T357M", "value": "0.663 fold enrichment over input"}
    ]},
    {"binder": "GCGCCTCG (ssRNA, constant regions annealed to DNA blockers; guide miR-122 5' phosphate) RNA 1: GAGUUCUACAGUCCGACGAUCCCAACGCGCCUCGCACCUGGAAUUCUCGGGUGCCAA RNA 2: UGGAGUGUGACAAUGGUGUUUG DNA 1: GATCGTCGGACTGTAGAACTC DNA 2: TTGGCACCCGAGAATTCCA", "values": [
      {"measurement": "binding signal", "setting": "AGO2 L192P", "value": "0.37 fold enrichment over input"},
      {"measurement": "binding signal", "setting": "AGO2 A367P", "value": "0.145 fold enrichment over input"},
      {"measurement": "binding signal", "setting": "AGO2 T357M", "value": "0.55 fold enrichment over input"}
    ]},
    {"binder": "GTGTTTCA (ssRNA, constant regions annealed to DNA blockers; guide miR-122 5' phosphate) RNA 1: GAGUUCUACAGUCCGACGAUCCCAACGUGUUUCACACCUGGAAUUCUCGGGUGCCAA RNA 2: UGGAGUGUGACAAUGGUGUUUG DNA 1: GATCGTCGGACTGTAGAACTC DNA 2: TTGGCACCCGAGAATTCCA", "values": [
      {"measurement": "binding signal", "setting": "AGO2 L192P", "value": "0.477 fold enrichment over input"},
      {"measurement": "binding signal", "setting": "AGO2 A367P", "value": "0.178 fold enrichment over input"},
      {"measurement": "binding signal", "setting": "AGO2 T357M", "value": "0.587 fold enrichment over input"}
    ]},
    {"binder": "ACGTCTCG (ssRNA, constant regions annealed to DNA blockers; guide miR-122 5' phosphate) RNA 1: GAGUUCUACAGUCCGACGAUCCCAACACGUCUCGCACCUGGAAUUCUCGGGUGCCAA RNA 2: UGGAGUGUGACAAUGGUGUUUG DNA 1: GATCGTCGGACTGTAGAACTC DNA 2: TTGGCACCCGAGAATTCCA", "values": [
      {"measurement": "binding signal", "setting": "AGO2 L192P", "value": "0.32 fold enrichment over input"},
      {"measurement": "binding signal", "setting": "AGO2 A367P", "value": "0.146 fold enrichment over input"},
      {"measurement": "binding signal", "setting": "AGO2 T357M", "value": "0.421 fold enrichment over input"}
    ]},
    {"binder": "GTGCCTTG (ssRNA, constant regions annealed to DNA blockers; guide miR-122 5' phosphate) RNA 1: GAGUUCUACAGUCCGACGAUCCCAACGUGCCUUGCACCUGGAAUUCUCGGGUGCCAA RNA 2: UGGAGUGUGACAAUGGUGUUUG DNA 1: GATCGTCGGACTGTAGAACTC DNA 2: TTGGCACCCGAGAATTCCA", "values": [
      {"measurement": "binding signal", "setting": "AGO2 L192P", "value": "0.422 fold enrichment over input"},
      {"measurement": "binding signal", "setting": "AGO2 A367P", "value": "0.159 fold enrichment over input"},
      {"measurement": "binding signal", "setting": "AGO2 T357M", "value": "0.548 fold enrichment over input"}
    ]},
    {"binder": "GCATCCTA (ssRNA, constant regions annealed to DNA blockers; guide miR-122 5' phosphate) RNA 1: GAGUUCUACAGUCCGACGAUCCCAACGCAUCCUACACCUGGAAUUCUCGGGUGCCAA RNA 2: UGGAGUGUGACAAUGGUGUUUG DNA 1: GATCGTCGGACTGTAGAACTC DNA 2: TTGGCACCCGAGAATTCCA", "values": [
      {"measurement": "binding signal", "setting": "AGO2 L192P", "value": "0.47 fold enrichment over input"},
      {"measurement": "binding signal", "setting": "AGO2 A367P", "value": "0.168 fold enrichment over input"},
      {"measurement": "binding signal", "setting": "AGO2 T357M", "value": "0.563 fold enrichment over input"}
    ]},
    {"binder": "GCGTTTCG (ssRNA, constant regions annealed to DNA blockers; guide miR-122 5' phosphate) RNA 1: GAGUUCUACAGUCCGACGAUCCCAACGCGUUUCGCACCUGGAAUUCUCGGGUGCCAA RNA 2: UGGAGUGUGACAAUGGUGUUUG DNA 1: GATCGTCGGACTGTAGAACTC DNA 2: TTGGCACCCGAGAATTCCA", "values": [
      {"measurement": "binding signal", "setting": "AGO2 L192P", "value": "0.361 fold enrichment over input"},
      {"measurement": "binding signal", "setting": "AGO2 A367P", "value": "0.139 fold enrichment over input"},
      {"measurement": "binding signal", "setting": "AGO2 T357M", "value": "0.534 fold enrichment over input"}
    ]},
    {"binder": "ATGCCTTA (ssRNA, constant regions annealed to DNA blockers; guide miR-122 5' phosphate) RNA 1: GAGUUCUACAGUCCGACGAUCCCAACAUGCCUUACACCUGGAAUUCUCGGGUGCCAA RNA 2: UGGAGUGUGACAAUGGUGUUUG DNA 1: GATCGTCGGACTGTAGAACTC DNA 2: TTGGCACCCGAGAATTCCA", "values": [
      {"measurement": "binding signal", "setting": "AGO2 L192P", "value": "0.434 fold enrichment over input"},
      {"measurement": "binding signal", "setting": "AGO2 A367P", "value": "0.179 fold enrichment over input"},
      {"measurement": "binding signal", "setting": "AGO2 T357M", "value": "0.617 fold enrichment over input"}
    ]},
    {"binder": "ACGTTCTA (ssRNA, constant regions annealed to DNA blockers; guide miR-122 5' phosphate) RNA 1: GAGUUCUACAGUCCGACGAUCCCAACACGUUCUACACCUGGAAUUCUCGGGUGCCAA RNA 2: UGGAGUGUGACAAUGGUGUUUG DNA 1: GATCGTCGGACTGTAGAACTC DNA 2: TTGGCACCCGAGAATTCCA", "values": [
      {"measurement": "binding signal", "setting": "AGO2 L192P", "value": "0.434 fold enrichment over input"},
      {"measurement": "binding signal", "setting": "AGO2 A367P", "value": "0.184 fold enrichment over input"},
      {"measurement": "binding signal", "setting": "AGO2 T357M", "value": "0.53 fold enrichment over input"},
      {"measurement": "binding signal", "setting": "AGO2 F182del", "value": "0.195 fold enrichment over input"}
    ]},
    {"binder": "GTACTTTA (ssRNA, constant regions annealed to DNA blockers; guide miR-122 5' phosphate) RNA 1: GAGUUCUACAGUCCGACGAUCCCAACGUACUUUACACCUGGAAUUCUCGGGUGCCAA RNA 2: UGGAGUGUGACAAUGGUGUUUG DNA 1: GATCGTCGGACTGTAGAACTC DNA 2: TTGGCACCCGAGAATTCCA", "values": [
      {"measurement": "binding signal", "setting": "AGO2 L192P", "value": "0.446 fold enrichment over input"},
      {"measurement": "binding signal", "setting": "AGO2 A367P", "value": "0.161 fold enrichment over input"},
      {"measurement": "binding signal", "setting": "AGO2 T357M", "value": "0.636 fold enrichment over input"}
    ]},
    {"binder": "GTGTTTTA (ssRNA, constant regions annealed to DNA blockers; guide miR-122 5' phosphate) RNA 1: GAGUUCUACAGUCCGACGAUCCCAACGUGUUUUACACCUGGAAUUCUCGGGUGCCAA RNA 2: UGGAGUGUGACAAUGGUGUUUG DNA 1: GATCGTCGGACTGTAGAACTC DNA 2: TTGGCACCCGAGAATTCCA", "values": [
      {"measurement": "binding signal", "setting": "AGO2 L192P", "value": "0.467 fold enrichment over input"},
      {"measurement": "binding signal", "setting": "AGO2 A367P", "value": "0.167 fold enrichment over input"},
      {"measurement": "binding signal", "setting": "AGO2 T357M", "value": "0.565 fold enrichment over input"}
    ]}
  ]
}
